# Test results: PubChem BioAssay (NCI)
# Compounds without any hit were thinned out: in the full panel of roughly 83,000, 20% have a hit.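 Activity criterion: percent growth below 10, measured after cells in 96-well plates were exposed to a single compound concentration for 48 hours.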 Unmarked numbers belong to inactive results. Calls of active or inactive are those of the source.
# System: HL-60(TB) leukemia
# Assay: NCI-60 one-dose screen, 48 h (100 = growth as untreated, 0 = no growth, -100 = all killed)
# Settings: 10 µM unless noted
row,Structure (SMILES),growth
1,Nc1nnc(-c2ccc3ccccc3c2O)o1,102%
2,CCCCCCCCCCCCCCCCCCNCc1ccc(Cl)cc1,-65.8% (active)
3,O=C(Nc1ccc(F)cc1)Nc1ccc(Cl)c([N+](=O)[O-])c1,-15.6% (active)
4,COc1cc(/C=C/C(=O)c2cccc(-n3cc(-c4ccc(Cl)cc4)[nH]c3=O)c2)cc(OC)c1OC,62.7%
5,CCN1CCN(c2ccc(Nc3ncc4ccc5ncn(C(C)C)c5c4n3)nc2)CC1,-36.3% (active)
6,Cc1ccc(S(=O)(=O)Oc2cc(OS(=O)(=O)c3ccc(C)cc3)cc(OS(=O)(=O)c3ccc(C)cc3)c2)cc1,107%
7,CN(C)c1ccc(N=Cc2ccc(N3CCOCC3)cc2)cc1,16.6%
8,NCCCNc1nc2ccccc2c2c(=O)c3cc(F)cc(F)c3sc12,61.2%
9,COc1ccc(Oc2nc(NC3CCCC3)nc(Sc3ccc(OC)cc3)n2)cc1,48.3%
10,Cc1cc(SC#N)cc(C(C)(C)C)c1O,74.3%
11,Cc1cnc(Nc2ccc(OCCN3CCCC3)cc2)nc1Nc1cccc(S(=O)(=O)NC(C)(C)C)c1,-39.7% (active)
12,O=C(Cn1cc(CSc2nc3ccccc3o2)nn1)Nc1ccc([N+](=O)[O-])cc1,98.2%
13,COc1ccc(-c2cc(-c3cn(-c4cccc(Cl)c4)nc3-c3ccc(OC)cc3)on2)cc1,93.6%
14,Cn1cc(-c2csc(-c3cn(C)c4ncccc34)n2)c2cc(Br)cnc21,83.1%
15,O=C(Nc1ccc(C2=NCCCN2)cc1)c1ccc(C(=O)Nc2ccc(C3=NCCCN3)cc2)nc1,79%
16,C/C=C(/C)C(=O)OC1C=C(CO)C(=O)C(OC(=O)/C(C)=C\C)C1C(C)C (stereo not given),-32% (active)
17,NC1CCC(Nc2nc(NCc3ccc(-c4ccco4)nc3)c3ncn(C4CCCC4)c3n2)CC1 (stereo not given),-33.3% (active)
18,c1ccc2c(-c3c[nH]c4ccccc34)c3c(cc2c1)[nH]c1ccccc13,51.5%
19,O=C(Nc1ccccc1)Oc1cccc2cccnc12,57.3%
20,O=c1cc2oc3cc(O)c(O)cc3c(-c3ccccc3O)c-2cc1O,103%

row,Structure (SMILES),growth
1,C=C1C(=O)O[C@H]2[C@H]1CC/C(COC(=O)CSCSCC(=O)OC/C1=C/CC[C@@]3(C)O[C@H]3[C@H]3OC(=O)C(=C)[C@@H]3CC1)=C\CC[C@@]1(C)O[C@@H]21,-53.9% (active)
2,O=C(O)c1ccc(-c2nn(-c3ccc(C(=O)O)cc3)cc2CNc2ccc(Br)cc2)cc1,107%
3,N#Cc1ccc(-n2cnc(NC(=O)[C@H]3CCN(C#N)C3)c2)cc1,-20.8% (active)
4,S=C1CCCCCN1,107%
5,COc1ccc(-c2cc(-c3ccccc3)nc(SCCCC(=O)NO)n2)cc1OC,-12.2% (active)
6,Cc1ccc(C)c2c(C)c(C(=O)Nc3cccc(-n4cccn4)c3)oc12,87.9% [50 µM]
7,NC(=S)N/N=C\c1nccc2c(C(F)(F)F)cccc12,-24.8% (active)
8,Nc1cccc(C(=O)Nc2ccc3c(O)c(N=Nc4ccc(N=Nc5ccc(S(=O)(=O)O)cc5)cc4)c(S(=O)(=O)O)cc3c2)c1,88.7%
9,CO[C@H](C(=O)N[C@@H](CCCCNC(=O)OCc1ccccc1)C(=O)OC(C)(C)C)[C@@H]1Cc2cc3cc(OC4CC(OC5CC(O)C(O)C(C)O5)C(O)C(C)O4)c(C)c(O)c3c(O)c2C(=O)[C@H]1OC1CC(OC2CC(OC3CC(C)(O)C(O)C(C)O3)C(O)C(C)O2)C(O)C(C)O1 (stereo not given in full),-0.249% (active)
10,CC(=O)O[C@@H]1/C=C/C(=O)N[C@@H](C)CCC/C=C/[C@@H]2CCC[C@H]21,99.8%
11,COC(=O)c1nc(=S)[nH]c(C(=O)OC)c1C(=O)c1ccccc1,116%
12,Oc1ccc2c(=S)cc(-c3ccc(Br)cc3)oc2c1O,-22% (active)
13,COC(=O)C(Cc1cn(C(C)=O)c2ccccc12)P(=O)(OC)OC (stereo not given),97.5%
14,COc1ccc2c(c1)c(CC(=O)NCCOCCOCC(=O)Nc1ccc(OC)c(C(N)=O)c1O)c(C)n2C(=O)c1ccc(Cl)cc1,107%
15,O=S(=O)(NCCCNc1nccc(-c2cn(-c3ccccc3)nc2-c2ccc(Cl)c(O)c2)n1)c1ccccc1,83.4%
16,COc1ccc(NC(=S)Nc2ccccn2)cc1,84.9%
17,Fc1ccc(NC(c2ccc(F)cc2)C2CCN(CCCCc3ccccc3)CC2)cc1 (stereo not given),10.8%
18,CCc1cccc2c1S/C(=C/c1ccc(Cl)cc1)C2=O,93.5%
19,COc1ccc(/C=C(\C#N)c2cc3ccccc3[nH]2)cc1,14.8%
20,Cn1cc(-c2nc3c(F)cc4[nH]ncc4c3c3c2CCCC3)c(C(F)(F)F)n1,-11.2% (active)
